Measured values as given in PubChem BioAssay (NCATS).
Inconclusive results are not listed. Values without a mark were called inactive. Active and inactive are the calls of the source. The call rests on the fitted dose curve; in most records, active means well fitted cell-killing curve with a large enough effect; inconclusive means small, poorly fitted or top-dose-only effect, or effect the other way; inactive means no such curve, though single readings can be large or run the other way.

Experiments:
[1] = Quantitative High-Throughput drug screen in 47 multiple myeloma cell lines against the NCATS MIPE library collection: MM1R_ATCC cell viability assay (AID 1918981); further: nearly all actives have a fitted effect of over 35% in size
Summary of the method: (§1)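 Plated at 500 cells per well, myeloma lines received MIPE 4.0 compounds by pin tool. Following 48 h culture at 37 °C, CellTiter-Glo luminescence gave viability relative to DMSO and media-only controls.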

[2] = Quantitative High-Throughput drug screen in 47 multiple myeloma cell lines against the NCATS MIPE library collection: LP1_DSMZ cell viability assay (AID 1918982); further: nearly all actives have a fitted effect of over 35% in size
Summary of the method: as §1

[3] = Quantitative High-Throughput drug screen in 47 multiple myeloma cell lines against the NCATS MIPE library collection: KMS28PE_JCRB cell viability assay (AID 1918983); further: nearly all actives have a fitted effect of over 35% in size
Summary of the method: as §1

[4] = Quantitative High-Throughput drug screen in 47 multiple myeloma cell lines against the NCATS MIPE library collection: L363_DSMZ cell viability assay (AID 1918984); conditions: L363 myeloma viability, CellTiter-Glo ATP luminescence, 48 h; viability (% of control): at 45.8 µM (top of the series); further: nearly all actives have a fitted effect of over 40% in size
Summary of the method: as §1

[5] = Quantitative High-Throughput drug screen in 47 multiple myeloma cell lines against the NCATS MIPE library collection: KMS34_JCRB cell viability assay (AID 1918985); further: nearly all actives have a fitted effect of over 40% in size
Summary of the method: as §1

[6] = Quantitative High-Throughput drug screen in 47 multiple myeloma cell lines against the NCATS MIPE library collection: OCIMY7_PLB cell viability assay (AID 1918987); conditions: OCI-MY7 myeloma viability, CellTiter-Glo ATP, 48 h; viability (% of DMSO): at 45.8 µM (top of the series); further: nearly all actives have a fitted effect of over 65% in size
Summary of the method: as §1

[7] = Quantitative High-Throughput drug screen in 47 multiple myeloma cell lines against the NCATS MIPE library collection: OCIMY5_PLB cell viability assay (AID 1918988); further: nearly all actives have a fitted effect of over 65% in size
Summary of the method: as §1

[8] = Quantitative High-Throughput drug screen in 47 multiple myeloma cell lines against the NCATS MIPE library collection: OPM1_PLB cell viability assay (AID 1918989); further: nearly all actives have a fitted effect of over 40% in size;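 on viability (% of control): 100% = DMSO-only wells and 0% = media-only wells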
Summary of the method: as §1

[9] = Quantitative High-Throughput drug screen in 47 multiple myeloma cell lines against the NCATS MIPE library collection: SKMM1_PLB cell viability assay (AID 1919863); conditions: SKMM1 myeloma viability, CellTiter-Glo ATP, 48 h; viability: hits give low values; further: nearly all actives have a fitted effect of over 35% in size
Summary of the method: as §1

[10] = Quantitative High-Throughput drug screen in 47 multiple myeloma cell lines against the NCATS MIPE library collection: XG1_PLB cell viability assay (AID 1919866); further: nearly all actives have a fitted effect of over 35% in size
Summary of the method: as §1

[11] = Quantitative High-Throughput drug screen in 47 multiple myeloma cell lines against the NCATS MIPE library collection: VP6_DJ cell viability assay (AID 1919867); further: nearly all actives have a fitted effect of over 40% in size;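 on viability (% of DMSO): 100% = DMSO-only wells and 0% = wells with media alone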
Summary of the method: as §1

[12] = Quantitative High-Throughput drug screen in 47 multiple myeloma cell lines against the NCATS MIPE library collection: UTMC2_PLB cell viability assay (AID 1919868); conditions: CellTiter-Glo ATP luminescence, 48 h; viability (% of DMSO control): at 45.8 µM (top of the series); further: nearly all actives have a fitted effect of over 55% in size;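 on viability (% of DMSO control): 100% = DMSO-only wells and 0% = media-only wells without cells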
Summary of the method: as §1

[13] = Quantitative High-Throughput drug screen in 47 multiple myeloma cell lines against the NCATS MIPE library collection: PE2_PLB cell viability assay (AID 1919869); further: nearly all actives have a fitted effect of over 35% in size;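 on viability (% of control): 100% = DMSO-only wells and 0% = cell-free media-only wells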
Summary of the method: as §1

[14] = Quantitative High-Throughput drug screen in 47 multiple myeloma cell lines against the NCATS MIPE library collection: PCM6_Riken cell viability assay (AID 1919870); further: nearly all actives have a fitted effect of over 30% in size;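 on viability (% of control): 100% = DMSO-only wells and 0% = media-only wells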
Summary of the method: as §1

[15] = Quantitative High-Throughput drug screen in 47 multiple myeloma cell lines against the NCATS MIPE library collection: OPM2_DSMZ cell viability assay (AID 1919872); further: nearly all actives have a fitted effect of over 30% in size
Summary of the method: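 Relative luminescence from CellTiter-Glo served as the viability signal, referenced to DMSO-treated (100%) and cell-free medium (0%) controls. Treatment lasted 48 hours at 37C with 500 cells per well.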

[16] = Quantitative High-Throughput drug screen in 47 multiple myeloma cell lines against the NCATS MIPE library collection: KMS11_JCRBsus cell viability assay (AID 1919873); further: nearly all actives have a fitted effect of over 50% in size;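 on viability (% of control): 100% = DMSO-only wells and 0% = media-only wells without cells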
Summary of the method: as §1

[17] = Quantitative High-Throughput drug screen in 47 multiple myeloma cell lines against the NCATS MIPE library collection: U266_ATCC cell viability assay (AID 1919864); further: nearly all actives have a fitted effect of over 35% in size;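 on viability (% of DMSO control): 0% = media-only wells without cells and 100% = DMSO-only wells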
Summary of the method: as §1

[18] = Quantitative High-Throughput drug screen in 47 multiple myeloma cell lines against the NCATS MIPE library collection: XG6_PLB cell viability assay (AID 1919865); further: nearly all actives have a fitted effect of over 40% in size;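 on viability (% of control): 100% = DMSO-only wells and 0% = media-only wells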
Summary of the method: as §1

[19] = Quantitative High-Throughput drug screen in 47 multiple myeloma cell lines against the NCATS MIPE library collection: KMS28BM_JCRB cell viability assay (AID 1919874); further: nearly all actives have a fitted effect of over 35% in size
Summary of the method: as §1

[20] = Quantitative High-Throughput drug screen in 47 multiple myeloma cell lines against the NCATS MIPE library collection: RPMI8226_ATCC cell viability assay (AID 1919871); further: nearly all actives have a fitted effect of over 30% in size
Summary of the method: as §1
Potency means the concentration at half of the fitted maximal effect.

## COC(=O)Nc1ccc(-c2nc(N3CCOCC3)c3cnn(C4CCN(C(=O)OC)CC4)c3n2)cc1
[1]
  Potency: 0.743 µM (active)
[2]
  Potency: 0.235 µM (active)
[3]
  Potency: 1.18 µM (active)
[4]
  Potency: 0.0935 µM (active)
[5]
  Potency: 1.05 µM (active)
[6]
  Potency: 0.0235 µM (active)
[7]
  Potency: 1.18 µM (active)
[8]
  Potency: 0.372 µM (active)
[9]
  Potency: 11.8 µM (active)
[10]
  Potency: 0.296 µM (active)
[11]
  Potency: 0.148 µM (active)
[12]
  Potency: 0.059 µM (active)
[13]
  Potency: 0.332 µM (active)
[14]
  Potency: 1.87 µM (active)
[15]
  Potency: 2.35 µM (active)
[16]
  Potency: 0.166 µM (active)

## CN1c2ccccc2C(=O)N2CCc3c([nH]c4ccccc34)C21 (configuration not stated)
[1]
  Potency: inactive
[2]
  Potency: inactive
[3]
  Potency: inactive
[6]
  Potency: 20.9 µM (active)
[7]
  Potency: inactive
[17]
  Potency: 16.6 µM (active)
[18]
  Potency: 14.8 µM (active)
[15]
  Potency: inactive
[16]
  Potency: 2.96 µM (active)
[19]
  Potency: 3.32 µM (active)

## O=C(O)C1=NC(C(=O)O)CC(C=CN2c3cc(O)c(OC4OC(CO)C(O)C(O)C4O)cc3CC2C(=O)O)=C1 (configuration not stated)
[1]
  Potency: inactive
[2]
  Potency: inactive
[3]
  Potency: inactive
[4]
  Potency: inactive
[8]
  Potency: inactive
[9]
  viability: 117%
[10]
  Potency: inactive
[13]
  Potency: inactive
[20]
  Potency: inactive
[16]
  Potency: inactive

## CN1[C@H]2CC[C@H]1CC(OC(=O)c1c[nH]c3ccccc13)C2 (some centres not stated)
[1]
  Potency: inactive
[2]
  Potency: inactive
[3]
  Potency: 9.35 µM (active)
[5]
  Potency: inactive
[17]
  Potency: 10.5 µM (active)
[18]
  Potency: 16.6 µM (active)
[11]
  Potency: 8.33 µM (active)
[12]
  Potency: inactive
[13]
  Potency: inactive
[14]
  Potency: 6.62 µM (active)
[15]
  Potency: inactive

## CC1(COc2ccc3c(c2)ncn3-c2ccc3cccc(N4CCC(N)CC4)c3n2)COC1
[1]
  Potency: 0.526 µM (active)
[2]
  Potency: 1.18 µM (active)
[3]
  Potency: 0.59 µM (active)
[5]
  Potency: 1.05 µM (active)
[6]
  Potency: 0.059 µM (active)
[8]
  Potency: 0.0235 µM (active)
[9]
  Potency: 16.6 µM (active)
[17]
  Potency: 0.059 µM (active)
[13]
  Potency: 0.0148 µM (active)
[20]
  Potency: 20.9 µM (active)
[15]
  Potency: 0.743 µM (active)
[19]
  Potency: 0.372 µM (active)

## O=c1[nH]c(=O)n([C@H]2C[C@@H](O)[C@@H](CO)O2)cc1I
[1]
  Potency: 6.62 µM (active)
[2]
  Potency: inactive
[3]
  Potency: inactive
[5]
  Potency: 2.09 µM (active)
[7]
  Potency: inactive
[8]
  Potency: inactive
[9]
  viability: 119%
[10]
  Potency: inactive
[11]
  Potency: inactive
[13]
  Potency: inactive
[16]
  Potency: 2.09 µM (active)
[19]
  Potency: inactive

## NC(N)=Nc1nc(CSCCC(N)=NS(N)(=O)=O)cs1
[1]
  Potency: 23.5 µM (active)
[2]
  Potency: inactive
[3]
  Potency: inactive
[5]
  Potency: inactive
[6]
  Potency: 10.5 µM (active)
[7]
  Potency: 29.6 µM (active)
[8]
  Potency: 16.6 µM (active)
[17]
  Potency: 20.9 µM (active)
[18]
  Potency: 6.62 µM (active)
[10]
  Potency: 14.8 µM (active)
[11]
  Potency: 5.26 µM (active)
[12]
  Potency: 9.35 µM (active)
[13]
  Potency: 20.9 µM (active)
[14]
  Potency: 14.8 µM (active)
[20]
  Potency: inactive
[16]
  Potency: inactive

## CC[C@H](NC(=O)[C@H](C)NC)C(=O)N1C[C@@H](O)C[C@H]1Cc1c(-c2[nH]c3cc(F)ccc3c2C[C@H]2C[C@H](O)CN2C(=O)[C@H](CC)NC(=O)[C@H](C)NC)[nH]c2cc(F)ccc12
[1]
  Potency: 0.418 µM (active)
[2]
  Potency: 20.9 µM (active)
[3]
  Potency: inactive
[6]
  Potency: 1.87 µM (active)
[8]
  Potency: 13.2 µM (active)
[18]
  Potency: 4.18 µM (active)
[10]
  Potency: 5.9 µM (active)
[11]
  Potency: 3.72 µM (active)
[14]
  Potency: 5.9 µM (active)
[20]
  Potency: 1.32 µM (active)
[16]
  Potency: inactive
[19]
  Potency: inactive

## COc1ccnc(CS(=O)c2nc3ccc(OC(F)F)cc3[nH]2)c1OC (configuration not stated)
[1]
  Potency: inactive
[2]
  Potency: inactive
[3]
  Potency: inactive
[5]
  Potency: inactive
[7]
  Potency: inactive
[9]
  viability: 150%
[17]
  Potency: inactive
[18]
  Potency: 20.9 µM (active)
[13]
  Potency: inactive
[15]
  Potency: inactive

## C[C@@H]1C[C@H]2[C@@H]3CCC4=CC(=O)C=C[C@]4(C)[C@@]3(F)[C@@H](O)C[C@]2(C)[C@@]1(O)C(=O)CO
[1]
  Potency: inactive
[2]
  Potency: 0.0083 µM (active)
[3]
  Potency: inactive
[5]
  Potency: inactive
[6]
  Potency: inactive
[9]
  viability: 118%
[17]
  Potency: inactive
[10]
  Potency: inactive
[12]
  Potency: inactive
[13]
  Potency: inactive
[14]
  Potency: inactive
[20]
  Potency: 0.0166 µM (active)
[15]
  Potency: inactive
[16]
  Potency: 0.0132 µM (active)
[19]
  Potency: inactive

## CCC[C@H](Nc1nc(-c2ccc(NC(=O)NCC)c(OC)c2)ncc1C)c1cccnc1
[1]
  Potency: 0.0187 µM (active)
[2]
  Potency: 0.0187 µM (active)
[3]
  Potency: 0.0148 µM (active)
[5]
  Potency: 0.0059 µM (active)
[7]
  Potency: 0.0166 µM (active)
[8]
  Potency: 0.001 µM (active)
[9]
  Potency: 0.003 µM (active)
[12]
  Potency: 0.001 µM (active)
[13]
  Potency: 0.001 µM (active)
[20]
  Potency: 0.0264 µM (active)
[15]
  Potency: 0.0083 µM (active)
[16]
  Potency: 0.0012 µM (active)

## COc1cccc(OC)c1-c1cc(C(=O)NC2(C(=O)O)C3CC4CC(C3)CC2C4)nn1-c1ccnc2cc(Cl)ccc12 (configuration not stated)
[1]
  Potency: inactive
[2]
  Potency: inactive
[3]
  Potency: inactive
[7]
  Potency: inactive
[8]
  Potency: inactive
[18]
  Potency: inactive
[10]
  Potency: inactive
[11]
  Potency: inactive
[12]
  Potency: inactive
[13]
  Potency: inactive
[20]
  Potency: inactive
[16]
  Potency: inactive
[19]
  Potency: inactive

## O=C(Nc1ccc(OC(F)(F)F)cc1)c1sccc1NCc1ccnc2ccccc12
[1]
  Potency: 20.9 µM (active)
[2]
  Potency: 20.9 µM (active)
[3]
  Potency: 20.9 µM (active)
[5]
  Potency: 10.5 µM (active)
[6]
  Potency: 16.6 µM (active)
[7]
  Potency: 2.96 µM (active)
[8]
  Potency: 20.9 µM (active)
[10]
  Potency: 5.9 µM (active)
[11]
  Potency: 16.6 µM (active)
[12]
  Potency: 23.5 µM (active)
[13]
  Potency: 20.9 µM (active)
[15]
  Potency: 18.7 µM (active)
[16]
  Potency: 7.43 µM (active)
